According to PubChem BioAssay AID651640 (Broad Institute, 2012):
About 6,000 (1.7%) of roughly 350,000 compounds were called active. Another 5% or so got no clear call; they are omitted. What follows is part of a selection rich in actives, with near analogues and random picks from the rest. Unmarked numbers belong to inactive results. Cut-off read from the data, not from the text of the source: active = CPE inhibition above about 20% (passing the limit was not always enough); inconclusive = no clear call, values can overlap the other calls; tested in BHK-21 cells.

Experiment: protection of cells from dengue 2 killing – plate reader, single concentration, primary screen (AID 651640);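 note: 0% = median of neutral control wells and 100% = median of positive control wells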
Details: DENV2-infected cells, cytopathic effect rescue, at 9.99 µM, active compounds read high

Point of comparison: `Cc1ccc(S(=O)(=O)N(C)C[C@H]2Oc3c(NS(=O)(=O)c4cccs4)cccc3C(=O)N([C@@H](C)CO)C[C@@H]2C)cc1`, CPE inhibition -0.283%. Against it:
- CO[C@@H]1CN(C)C(=O)c2cc(NC(=O)Nc3cc(F)ccc3F)ccc2OC[C@H](C)N(C)C[C@@H]1C — higher, -0.0135%
- CN1c2ccc(-c3ccc(C#N)cc3)cc2[C@@H]2[C@@H](CCN2C(=O)C2CCCCC2)[C@H]1CO — lower, -20.7%
- Cc1ccc(CN2CC(N3CCC(Cc4ccccc4)CC3)CS2(=O)=O)cc1 (configuration not stated) — lower, -8.76%
- O=S1(=O)CCOC[C@H](CC2CCCCC2)N1Cc1ccc(F)cc1 — higher, 3.12%
- COc1ccc(-c2cnc3c(c2)C(=O)N([C@H](C)CO)C[C@@H](C)[C@H](CN(C)C(=O)Cc2ccncc2)O3)cc1 — lower, -3.69%
- Clc1cccc2c1C1CC2CCN1Cc1ccccc1 (configuration not stated) — lower, -7.07%
- FC(F)(F)c1ccc(-c2cccc3c2C2CC3CCN2Cc2ccccc2)cc1 (configuration not stated) — lower, -4.78%
- COc1cccc(S(=O)(=O)N(C)C[C@@H]2Oc3ncc(-c4cccc(C(=O)N(C)C)c4)cc3C(=O)N([C@H](C)CO)C[C@@H]2C)c1 — higher, 9.65%
- CN1c2ccc(-c3cccc(C#N)c3)cc2[C@@H]2[C@@H](CCN2C(=O)NC2CCCCC2)[C@@H]1CO — lower, -19.7%
- O=C(N[C@H]1CC[C@H](CCn2cc(-c3ccccc3F)nn2)O[C@@H]1CO)c1ccc2c(c1)OCO2 — higher, 6.43%
- COc1ccc(S(=O)(=O)N(C)C[C@@H]2Oc3c(NS(=O)(=O)c4ccccc4)cccc3C(=O)N([C@@H](C)CO)C[C@@H]2C)cc1 — lower, -6.28%
- C[C@H]1CN([C@@H](C)CO)C(=O)c2cccc(NS(=O)(=O)c3ccc(Cl)cc3)c2O[C@H]1CN(C)S(=O)(=O)c1ccc(Cl)cc1 — lower, -6.39%
- COc1ccc(S(=O)(=O)Nc2cccc3c2O[C@@H](CN(C)S(=O)(=O)c2ccc(F)cc2)[C@H](C)CN([C@H](C)CO)C3=O)cc1 — lower, -7.57%
- Cc1ccc(S(=O)(=O)N(C)C[C@@H]2Oc3c(NC(=O)Nc4ccccc4)cccc3C(=O)N([C@H](C)CO)C[C@H]2C)cc1 — higher, 5.91%
- C[C@@H]1CN([C@@H](C)CO)C(=O)c2cccc(NS(=O)(=O)c3cccs3)c2O[C@H]1CN(C)Cc1ccncc1 — lower, -4.19%
- C[C@H](CO)N1C[C@H](C)[C@H](CN(C)S(=O)(=O)c2ccccc2)Oc2c(NC(=O)Nc3ccccc3)cccc2C1=O — lower, -3.55%
- C[C@@H]1CN([C@@H](C)CO)C(=O)c2cccc(NS(=O)(=O)c3ccc(F)cc3)c2O[C@H]1CN(C)S(=O)(=O)c1cccs1 — lower, -1.22%
- Cc1ccc(S(=O)(=O)NCC[C@@H]2CC[C@H](NC(=O)CC3CC3)[C@H](CO)O2)cc1 — lower, -2.24%
- COc1ccc(NC(=O)Nc2ccc3c(c2)C(=O)N([C@H](C)CO)C[C@@H](C)[C@H](CN(C)Cc2ccccc2)O3)cc1 — lower, -6.1%
- CCCC#Cc1ccc2c(c1)O[C@H](CN(C)C(=O)c1ccncc1)[C@H](C)CN([C@H](C)CO)S2(=O)=O — lower, -4.65%
- CO[C@@H]1CN(C)C(=O)c2ccc(NS(=O)(=O)c3cn(C)cn3)cc2OC[C@H](C)N(CCC(F)(F)F)C[C@@H]1C — lower, -5.08%
- C[C@@H]1CN([C@@H](C)CO)C(=O)c2cc(NC(=O)CCN3CCOCC3)ccc2O[C@H]1CN(C)C(=O)NC1CCCCC1 — lower, -3.33%
- CC(C)NC(=O)N1C[C@@H]2[C@H](c3ccccc31)[C@H](CO)N2C(=O)C1CCCC1 — lower, -6.09%
- COc1ccccc1NC(=O)N1C[C@@H]2[C@H](c3ccccc31)[C@H](CO)N2CC1CCOCC1 — higher, 16.7%
- CN1[C@@H]2CN(C(=O)C3CCCCC3)c3ccccc3[C@@H]2[C@@H]1CO — lower, -5.31%
- CC(=O)N1C[C@@H]2[C@H](c3ccccc31)[C@H](CO)N2Cc1ccc(Cl)cc1 — higher, 16.8%
- COc1ccc(CN2[C@@H](CO)[C@@H]3c4ccccc4N(C(=O)Nc4ccccc4)C[C@@H]32)cc1 — lower, -9.93%
- COc1ccc(C(=O)N2C[C@@H]3[C@H](c4ccccc42)[C@H](CO)N3Cc2ccc3c(c2)OCO3)cc1 — lower, -6.95%
- CCC(=O)N(C)C[C@H]1Oc2ncc(C#Cc3cccnc3)cc2C(=O)N([C@H](C)CO)C[C@H]1C — higher, 4.92%
- CCCNC(=O)N1[C@H](C#N)[C@@H](c2ccccc2C2=CCCCC2)[C@@H]1CO — lower, -2.61%
- O=C(c1ccc2c(c1)OCO2)N1CC(=O)N2[C@H](C1)[C@@H](c1ccc(C#Cc3ccccc3)cc1)[C@@H]2CO — higher, 11.6%
- COc1ccc(NC(=O)Nc2ccc3c(c2)C(=O)N([C@H](C)CO)C[C@@H](C)[C@@H](CN(C)C(=O)NC(C)C)OCCCC[C@H](C)O3)cc1 — higher, 4.29%

For `Cc1ccc(CN2CCCOCCS2(=O)=O)cc1`, the CPE inhibition was 40.2% (active).
For `CCCCN(C(C)=O)c1ccc2c(c1)C1CC2CCN1Cc1ccccc1` (configuration not stated), the CPE inhibition was 42.3% (active).
For `C[C@@H]1CN([C@@H](C)CO)C(=O)c2cccc(NS(=O)(=O)c3cccs3)c2O[C@@H]1CN(C)CC1CC1`, the CPE inhibition was 30.5% (active).
With `C[C@H]1CN([C@@H](C)CO)C(=O)c2cccc(NC(=O)Nc3ccccc3)c2O[C@H]1CN(C)S(=O)(=O)c1ccc(Cl)cc1` the CPE inhibition was 29.2% (active).
For `COc1ccc(S(=O)(=O)Nc2cccc3c2O[C@H](CN(C)S(=O)(=O)c2ccc(OC)cc2)[C@@H](C)CN([C@H](C)CO)C3=O)cc1`, the CPE inhibition was 21.2% (active).
With `C[C@H](CO)N1C[C@H](C)[C@H](CN(C)S(=O)(=O)c2cccs2)Oc2c(NS(=O)(=O)c3ccc(Cl)cc3)cccc2C1=O` the CPE inhibition was 24.5% (active).
In the case of `CC(C)NC(=O)N1C[C@@H]2[C@H](c3ccccc31)[C@@H](CO)N2Cc1ccc(Cl)cc1`, the CPE inhibition was 47.3% (active).
For `COc1ccccc1NC(=O)N1C[C@H]2[C@@H](c3ccccc31)[C@H](CO)N2Cc1ccc2c(c1)OCO2`, the CPE inhibition was 55.6% (active).
For `COc1ccc(CN2[C@H](CO)[C@@H]3c4ccccc4N(C(=O)C4CC4)C[C@@H]32)cc1`, the CPE inhibition was 26.1% (active).
